# Experimental data as given in PubChem BioAssay (NCI).
# This is part of a sample that, as a whole, favours compounds with a hit. Of some 83,000 tested, about 20% had one in any assay.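 Note: values are percent growth. 100 is the growth of untreated cells, values between 100 and 0 indicate rising inhibition; between -100 and 0 indicates cell death.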 Unmarked numbers belong to inactive results. Active and inactive are the calls of the source. How the source made its calls: active means growth percent below 10; inactive means the rest.
# Tested on: UACC-257 melanoma
# Experiment: NCI-60 one-dose screen, 48 h (100 = growth as untreated, 0 = no growth, -100 = all killed)
# Details: 10 µM unless noted
row,SMILES,growth
1,Nc1ccc(S(=O)(=O)O)c2ccc(N=Nc3ccc(N=Nc4ccc(S(=O)(=O)O)cc4)c4ccccc34)c(O)c12,109%
2,CSc1ccc(-c2n[nH]nc2-c2cc3ccccc3s2)cc1,58.4%
3,COc1ccc(C(=O)COc2ccc(/C=C3\COc4ccc(OC)cc4C3=O)cc2)cc1,29.2%
4,COc1cc(C=Nc2oc(-c3ccccc3)c(-c3ccccc3)c2C#N)cc(CN2CCCCC2)c1O,116%
5,O=C1CC[C@H](c2ccc(O)c3c2C(=O)[C@@H]2O[C@@H]2C3=O)c2cccc(O)c21,38%
6,C#CC(F)(F)[C@]1(O)CC[C@H]2[C@@H]3CCC4=CC(=O)CCC4=C3[C@@H](c3ccc(C(C)=O)cc3)C[C@@]21C,89.8%
7,O=C(Cc1ccccc1Nc1c(Cl)cccc1Cl)NN1C(=O)/C(=C/c2ccc(Br)cc2)SC1=S,103%
8,Cc1nn(-c2cc(=O)[nH]c3ccccc23)c(N)c1C#N,110%
9,CCn1c(Cc2ccccc2Nc2c(Cl)cccc2Cl)nnc1SCC(=O)NN1C(=O)/C(=C/c2cc(OC)c(O)c(OC)c2)SC1=S,63.7%
10,Cc1cc(C)nc(SC2=C(Nc3cc(Cl)ccc3O)C(=O)N(Cc3ccccc3)C2=O)n1,83.5% [30 µM]
11,CCN(CC)c1ccc(/C=N\NC(=O)/C=C/C=C/c2ccc3c(c2)OCO3)c(O)c1,24.2%
12,N#Cc1cnn(-c2nc3c(Cl)cccc3s2)c1N,102%
13,COc1ccc(S(=O)(=O)N2CC3(COC3)C2)cc1NC(=O)c1[nH]c(C)c2c1CCCCC2=O,51.9%
14,Cn1cc(C(=O)c2nc(-c3c[nH]c4ccc(F)cc34)no2)c2cc(F)ccc21,99.2%
15,O=C1C=C(OCC=C(Cl)Cl)C(=O)c2ccccc21,76.4%
16,Cc1cc(C)nc(SC2=C(Nc3cccc(Cl)c3)C(=O)N(Cc3ccccc3)C2=O)n1,71.7% [30 µM]
17,O=c1cc(CSc2nnc(-c3ccc(F)cc3)o2)c2ccc3ccccc3c2o1,103%
18,CCCn1c(=O)[nH]c(N)c([C@H]2c3ccccc3Oc3[nH]c(=O)n(CCC)c(=O)c32)c1=O,76.3%

row,SMILES,growth
1,O=C(CCN1C(=O)/C(=C/c2ccc(Cl)cc2)SC1=S)NCCCN1CCOCC1,102%
2,Cc1nc2ccccc2n1C(=O)C[C@@H]1NC(=S)NC1=O,86.9%
3,O=C(N=Nc1c(O)[nH]c2ccc(Br)cc12)c1cc(-c2ccccc2)on1,110%
4,C=C(C)C(=O)Nc1ccc(NC(C)C)cc1,-7.29% (active)
5,CC(O)CN1CC(O)=C(c2nc3ccccc3s2)C1=N (stereo not given),119%
6,O=c1c2c3c(sc2nc(N/N=C/c2cn(-c4ccccc4)nc2-c2ccc(Cl)cc2)n1Cc1ccccc1)CCCC3,92%
7,COc1cccc(-c2nn(C(C)(C)C)cc2-c2ccnc(NCCCNS(=O)(=O)c3ccc(C)cc3)c2)c1,111%
8,CSc1nc(Nc2cccc(NC(=O)CCl)c2)c(C#N)c(-c2cccc([N+](=O)[O-])c2)n1,84.6%
9,CSc1nc(Nc2cccc(NC(=O)/C(C#N)=C/c3c(Cl)cccc3Cl)c2)c(C#N)c(-c2cccc([N+](=O)[O-])c2)n1,73.5%
10,COc1ccc(-c2nc3ccc(-c4nc5ccc(N6CCN(c7ccccc7)CC6)cc5[nH]4)cc3[nH]2)cc1OC,-19.8% (active)
11,COc1ccc(CCNc2nc3c(c(=O)n(Cc4ccc(Br)cc4)c(=O)n3C)n2C)cc1OC,92.4%
12,C=CCSSc1ncnc2c1ncn2C1OC(CO)C(O)C1O (stereo not given),39.8%
13,Cc1ccc(NC(=O)C2CCC(CN3CCN(C)CC3)CC2)cc1Nc1nccc(-c2cccnc2)n1 (stereo not given),115%
14,COc1cc(/C=C/c2cc(O)c3cc(C(C)=O)c(=O)oc3c2)cc2c1O[C@]1(C)CC[C@@H](O)C(C)(C)[C@H]1C2,36.5%
15,C=CC(=O)Nc1cccc(Nc2nc(SC)nc(-c3cccc([N+](=O)[O-])c3)c2C#N)c1,49%
16,N#C/C(=C\c1ccc(-c2cc(C(F)(F)F)ccc2Cl)o1)c1nc(-c2ccco2)cs1,112%
17,COCCNc1ccc2c3c(cccc13)C(=O)N(CCN(C)C)C2=O,16.8%
